PubChem BioAssay AID1030 (National Center for Advancing Translational Sciences (NCATS), 2008)
Screen size: about 220,000 compounds; about 16,000 (7.3%) were called active. Entries that show only a call come without a potency. Not shown: some 25% with an inconclusive outcome. The sample holds actives, similar compounds and a random draw of the others, so the mix is not that of the screen. Unmarked numbers belong to inactive results. Calls come from the whole dose curve; as a rule, active = well fitted inhibition curve with a large enough effect (not every such curve was filed as active); inconclusive = small, poorly fitted or top-dose-only effect, or another doubt; inactive = no such curve, though single readings can be large or run the other way.

Target: Aldehyde dehydrogenase 1A1 (Homo sapiens) (UniProt P00352)
Experiment: qHTS Assay for Inhibitors of Aldehyde Dehydrogenase 1 (ALDH1A1)
Conditions: Purified ALDH1A1, NADH fluorescence, propionaldehyde substrate; series mostly up to 75.3 µM
Potency is the fitted concentration of half-maximal effect.

Aldehyde dehydrogenase 1A1 (Homo sapiens), sequence (P00352 whole entry, looked up): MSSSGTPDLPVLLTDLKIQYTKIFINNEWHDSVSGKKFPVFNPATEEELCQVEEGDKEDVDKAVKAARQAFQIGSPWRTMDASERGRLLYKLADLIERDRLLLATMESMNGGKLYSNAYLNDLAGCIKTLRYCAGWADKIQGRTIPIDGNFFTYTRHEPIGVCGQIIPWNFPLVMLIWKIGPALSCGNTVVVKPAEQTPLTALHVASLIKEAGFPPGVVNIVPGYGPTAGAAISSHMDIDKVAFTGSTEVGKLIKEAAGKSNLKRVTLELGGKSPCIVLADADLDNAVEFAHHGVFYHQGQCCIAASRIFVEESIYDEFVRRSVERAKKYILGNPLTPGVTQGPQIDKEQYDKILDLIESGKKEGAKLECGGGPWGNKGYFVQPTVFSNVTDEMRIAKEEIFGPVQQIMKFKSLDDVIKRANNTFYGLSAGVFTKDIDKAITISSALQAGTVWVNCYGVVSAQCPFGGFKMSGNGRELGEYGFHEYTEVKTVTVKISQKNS

| SMILES | Potency | activity, negative = inhibition |
| --- | --- | --- |
| CCOc1ccc(/C=N/NC(N)=S)cc1 | inactive |  |
| CC(C)OC(=O)CN1CCN(c2ccc(Cl)cc2)CC1 | inactive |  |
| CN(C)CCCn1c(SCCN2C(=O)c3ccccc3C2=O)nc2ccccc2c1=O | 20 µM (active) |  |
| CC[C@H](C)[C@@H](NC(=O)O[C@@H]1C(=O)c2cc(OC)ccc2O[C@H]1c1cccc(OC)c1)C(=O)OC | inactive |  |
| O=C(c1ccco1)N1CCN(C(=O)C2CC(c3ccc(F)cc3)=NO2)CC1 (stereo not given) | inactive |  |
| CC(NC(=S)Nc1ccc(OC(F)F)cc1)c1ccc(F)cc1 (stereo not given) | inactive |  |
| Cc1cccc(-n2c(Cc3cc(=O)[nH]c(=O)[nH]3)nnc2SCC(=O)Nc2cccc(C(F)(F)F)c2)c1 | inactive |  |
| O=P(O)(CN1CCCCCC1)C1Cc2ccccc2C1 | inactive |  |
| Cc1ccc(/C=N/NC(=O)Cn2ccc(C(F)(F)F)n2)o1 | inactive |  |
| COc1cc(/C=C/C2=CC(C)(C)NC(=S)N2)cc(OC)c1OC | 3.98 µM (active) |  |
| Cc1ccc(CNC(=O)CCNS(=O)(=O)c2ccc(Br)s2)cc1 | inactive |  |
| Cc1cc(=O)[nH]c(=S)[nH]1 | inactive |  |
| Cc1ccc(S(=O)(=O)N(CC(=O)NCCSC2CCCCC2)c2ccccc2F)cc1 | inactive |  |
| C=C(C)Cn1c(N2CCCC2)nc2c1c(=O)[nH]c(=O)n2C | inactive |  |
| N#Cc1c(NC(=O)CCCl)sc2c1CCCCC2 | inactive |  |
| COCC(C)NC(=O)CSc1nc2nn(-c3ccccc3)c(=O)c-2c2n1CCCCC2 (stereo not given) | inactive |  |
| O=C(NNC(=S)Nc1ccccc1)c1cccc(S(=O)(=O)N2CCOCC2)c1 | 28.2 µM (active) |  |
| Cc1ccc(SCCC(=O)Nc2cc(C)on2)cc1 | inactive |  |
| CCCCNC(=O)C(=O)c1ccccc1NC(C)=O | inactive |  |
| CCOC(=O)N1CCN(C(c2cccnc2)c2ccc3cccnc3c2O)CC1 (stereo not given) | 1.58 µM (active) |  |
| Nc1c(C(=O)O)cnn1-c1ccccc1 | inactive |  |
| CN(C)CC(C)(C)CNC(=O)c1cc(Br)cc(Br)c1O | inactive |  |
| CC1Cc2ccccc2N1C(=O)CSc1nc2ccccc2o1 (stereo not given) | inactive |  |
| CC1CCN(CCC(=O)Nc2ccccc2)CC1 | inactive |  |

| SMILES | Potency | activity, negative = inhibition |
| --- | --- | --- |
| CN(C)c1ccnc(Nc2ccc(F)cc2)c1C#N | inactive |  |
| O=C(N/N=C/c1cc2c(cc1Br)OCO2)C1COc2ccccc2O1 (stereo not given) | 25.1 µM (active) |  |
| CCOC(=O)C(C)Sc1nnc(CSc2nc3nc(C)cc(C)n3n2)o1 (stereo not given) | inactive |  |
| COc1ccccc1CNC(=O)COc1ccc(C)nc1[N+](=O)[O-] | inactive |  |
| COc1ccccc1CC(=O)Nc1ccc(F)cc1F | inactive |  |
| CCn1c(COc2c(C)cccc2C)nnc1SCc1nc2ccccc2c(=O)[nH]1 | inactive |  |
| CCN(CC)S(=O)(=O)c1ccc(N(C)Cc2cccc(OC)c2OC)nc1 | inactive |  |
| C#CC(C)(C)NC(=O)CSc1nc2c(c(=O)n(C)c(=O)n2C)n1CCCC | inactive |  |
| CCc1ccc(NC2Nc3cc(C)nn3S2)cc1 (stereo not given) | 10 µM (active) |  |
| COc1ccc(/C=C(\NC(=O)c2ccc(OCC(C)C)cc2)C(=O)OCc2ccco2)cc1 | inactive |  |
| CCCSc1ncccc1C(=O)O | inactive |  |
| Cc1cccc(NC(=S)N2CCC(O)CC2)c1C | inactive |  |
| COc1cc2nc(CN(C)Cc3ccc(F)cc3)[nH]c(=O)c2cc1OC | inactive |  |
| Nc1ccc(C(=O)OCC(=O)NC2CCS(=O)(=O)C2)cc1[N+](=O)[O-] (stereo not given) | inactive |  |
| Cc1onc(C(=O)NCc2ccc(F)cc2)c1[N+](=O)[O-] | inactive |  |
| CCn1nnc(NC(=O)c2c(OC)cccc2OC)n1 | inactive |  |
| COc1ccc(C(=O)N(Cc2ccc(N(C)C)cc2)C2CCS(=O)(=O)C2)cc1 (stereo not given) | 5.62 µM (active) |  |
| CCOC(=O)c1c(-c2ccccc2)csc1NC(=S)NC(=O)c1ccccc1 | inactive |  |
| Cc1nnnn1/C(=C\c1ccccc1)C(=O)OCC(=O)N1CC2(C)CC1CC(C)(C)C2 (stereo not given) | 4.47 µM (active) |  |
| CCC1(C(=O)c2ccccc2)C(c2cccc([N+](=O)[O-])c2)C1(C(=O)OC)C(=O)OC (stereo not given) | inactive |  |
| O=C(NCCN1CCOCC1)Nc1cccc(Cl)c1 | inactive |  |
| COc1ccccc1NC(=O)C[n+]1ccccc1 | inactive |  |
| CCNC(=S)Nc1ccc(OC(F)(F)F)cc1 | inactive |  |
| Cc1ccc(CC(=O)Nc2cccc(C#N)c2)cc1 | inactive |  |

| SMILES | Potency | activity, negative = inhibition |
| --- | --- | --- |
| O=C(Nc1n[nH]c(C(F)(F)F)n1)c1cccs1 | inactive |  |
| Oc1ccccc1CNCc1ccccc1O |  | -6.72% [at 13.5 µM] |
| CSc1nnc2c(n1)OC(c1ccsc1)N(C(C)=O)c1ccccc1-2 (stereo not given) | inactive |  |
| CN(C)C(CNC(=O)Cc1ccc([N+](=O)[O-])cc1)c1ccccc1 (stereo not given) | inactive |  |
| O=C(CC1SCCNC1=O)Nc1ccc(Cl)cc1 (stereo not given) | inactive |  |
| Cc1ccnc(NC(=O)CCC(=O)N(CC(=O)NCCc2ccccc2)Cc2cccs2)c1 | 14.1 µM (active) |  |
| CCNc1ccc(C(=O)OCC(=O)N2c3ccccc3NC(=O)C2(C)C)cc1[N+](=O)[O-] | 11.2 µM (active) |  |
| c1ccc2c(CSCc3nc4ccccc4[nH]3)cccc2c1 | inactive |  |
| CCCCN(CC(=O)NC(C)(C)C)C(=O)C(=O)Nc1ccc2c(c1)OCCO2 | inactive |  |
| CCN(CC)C(=O)CSc1nc2ccccc2n1CC(=O)N1CCN(c2ccccc2OC)CC1 | inactive |  |
| CC(=O)N1c2ccccc2N(Cc2ccc([N+](=O)[O-])cc2)C(=O)C1(C)C | inactive |  |
| Cc1ccc(Nc2nc(CSc3nnnn3-c3ccccc3)cc(=O)[nH]2)cc1 | 22.4 µM (active) |  |
| O=C(Nc1ccncc1)c1cc2ccccc2o1 | inactive |  |
| CN1CCN(CCC(=O)N/N=C/C=C2\N(C)c3ccccc3C2(C)C)CC1 | inactive |  |
| O=C(CC1CCCCC1)NCc1ccco1 | inactive |  |
| Cc1ccc(C(=O)NC(=S)Nc2ccc(N3CCOCC3)cc2)cc1 | 11.2 µM (active) |  |
| COc1ccc(OC)c(NC(=O)N[C@H](Cc2ccccc2)C(=O)NN)c1 | inactive |  |
| CC(=O)c1cnc(-c2ccccc2)s1 | inactive |  |
| NC(=O)C1(N2CCCCC2)CCN(C(=O)c2ccc(C#Cc3ccccc3)o2)CC1 | inactive |  |
| CN(CCC1CCOCC1)Cc1cn[nH]c1-c1ccc(-c2ccccc2)cc1 | 10 µM (active) |  |
| CSc1cc(C)[nH]c(=O)n1 | inactive |  |
| Cc1ccc(NC(=S)N(Cc2ccco2)C(C)c2cccs2)cc1 (stereo not given) | inactive |  |
